# Measured values as given in PubChem BioAssay (NCI).
# This is part of a sample that, as a whole, favours compounds with a hit. Of some 83,000 tested, about 20% had one in any assay.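 Note: values are percent growth. 100 is the growth of untreated cells, values between 100 and 0 indicate rising inhibition; between -100 and 0 indicates cell death.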 A number with no mark means an inactive call. The source made the active and inactive calls. Rule for the calls: active = growth percent below 10; inactive = the rest.
# Experiments:
# Experiment in all cases: NCI-60 one-dose screen, 48 h (100 = growth as untreated, 0 = no growth, -100 = all killed)
# Settings in all cases: 10 µM unless noted
# [1] = system: NCI-H23 lung
# [2] = system: NCI-H226 lung
# [3] = system: NCI-H322M lung
# [4] = system: HOP-62 NSCLC
# [5] = system: NCI-H460 lung
# [6] = system: HOP-92 NSCLC
# [7] = system: NCI-H522 lung
# [8] = system: A549/ATCC NSCLC
# [9] = system: 786-0 renal
# [10] = system: COLO 205 colon
SMILES,growth [1],growth [2],growth [3],growth [4],growth [5],growth [6],growth [7],growth [8],growth [9],growth [10]
Cc1ccc(-c2cc(-c3ccc(C)cc3)nc(NCCNc3ccnc4cc(Cl)ccc34)n2)cc1,-12% (active),-59.2% (active),14.9%,-7.66% (active),-68.8% (active),-33.9% (active),-63.6% (active),-56.5% (active),-91.4% (active),-85.8% (active)
C#C[C@]1(O)CC[C@H]2[C@@H]3CC=C4c5nc(N)sc5CC[C@]4(C)[C@H]3CC[C@@]21C,78%,83.8%,79.7%,62.5%,86.9%,62.2%,56.6%,65.9%,-0.771% (active),–
O=C1/C(=C\c2cn(CC(O)CN3CCCCC3)c3ccccc23)c2ccccc2N1c1c(Cl)cccc1Cl (stereo not drawn),-47.4% (active),-73.9% (active),-90.4% (active),-91% (active),-82.7% (active),-87.4% (active),-77.5% (active),-90.4% (active),-72.6% (active),–
CC1(C)C(=O)/C(=C\c2cccnc2)C[C@]2(C)[C@H]3CC[C@@H]4[C@H]5[C@H](C(=O)/C=C/c6cccnc6)CC[C@]5(C(=O)O)CC[C@@]4(C)[C@]3(C)CC[C@@H]12,-60.4% [100 µM] (active),-37.4% [100 µM] (active),-97.2% [100 µM] (active),-66.8% [100 µM] (active),-43.9% [100 µM] (active),-63.5% [100 µM] (active),-71.6% [100 µM] (active),-13.6% [100 µM] (active),-39.5% [100 µM] (active),–
COC(=O)c1c(C)[nH]c(/C=C2\N=C(c3ccc[nH]3)C=C2OC)c1C,10%,-16% (active),-2.96% (active),-17.5% (active),4.82% (active),-41.8% (active),-60.1% (active),-24.4% (active),-27.7% (active),–
C#CCNC(=O)CC[C@@H](C)[C@H]1CC[C@H]2[C@@H]3CC[C@@H]4CC(=O)CC[C@]4(C)[C@H]3CC[C@]12C,-27.5% [100 µM] (active),-63.7% [100 µM] (active),-5.44% [100 µM] (active),-56.3% [100 µM] (active),-55.5% [100 µM] (active),-71.6% [100 µM] (active),-63.8% [100 µM] (active),6.94% [100 µM] (active),-71.9% [100 µM] (active),–
C=CCCCCOc1ccccc1-c1cnc(OCCCCC=C)n1C,76%,92.2%,72%,77.2%,55.6%,75.2%,12.6%,50.3%,107%,–
CCN(CC)CCCC(C)Nc1c2ccc(C)cc2nc2ccc(OC)cc12 (stereo not drawn),41.8%,42.4%,10.9%,45%,-44.3% (active),40.8%,51.1%,14.7%,33%,–
CC1(C)C(=O)/C(=C\c2ccco2)C[C@]2(C)[C@H]3CC=C4[C@@H]5C[C@](C)(C(=O)O)CC[C@]5(C)CC[C@@]4(C)[C@]3(C)CC[C@@H]12,-64% [100 µM] (active),-29.3% [100 µM] (active),-91.9% [100 µM] (active),-67.7% [100 µM] (active),-73.5% [100 µM] (active),-82.8% [100 µM] (active),-64.4% [100 µM] (active),-67.6% [100 µM] (active),-53.6% [100 µM] (active),-62.2% [100 µM] (active)
CCOC(=O)c1nn(C2CCCCO2)c2ccc(NC(=O)CN3CCCC3)cc12 (stereo not drawn),110%,110%,89.7%,92.7%,100%,106%,97.9%,100%,93.3%,126%
CCN(CC)CCCNCc1cc(-c2ccccc2)nc2ccccc12,36%,86.5%,102%,44.2%,105%,49.5%,74.7%,87.9%,76.1%,117%
CC(=O)CC(=O)SC1=NCCS1,108%,112%,113%,123%,106%,101%,95.8%,87.6%,109%,109%
Cc1ccc(-c2cc(O)c(-c3ccc(C)cc3C)cc2O)c(C)c1,76.7%,62.9%,106%,74%,23.6%,67.7%,59.2%,51.9%,60%,91.1%
CC(C)CCNCC(C)(C)O,101%,111%,106%,95.5%,114%,96.6%,98.7%,105%,111%,118%
Cc1cccc(C[C@H](NC(=O)Nc2ccc(Cl)cc2F)C(=O)N[C@@H]2C(=O)N3C[C@H](O)C[C@H]3C(=O)N3CCN(C)C[C@H]3C(=O)N[C@@H](C)C(=O)N3C[C@H](C)C[C@H]3C(=O)O[C@H]2C)c1,35.3%,45.2%,65.7%,34.3%,27.7%,33.2%,33.2%,35.6%,66.6%,11.2%
CCN(CC)CCCC(C)Nc1ccnc2cc(Cl)c(SCc3ccccc3)cc12 (stereo not drawn),-17.1% (active),24.2%,-28.9% (active),-72.2% (active),-54.9% (active),-43.1% (active),-69.6% (active),-23.1% (active),-93.3% (active),-89.5% (active)
Nc1ccc(NC(=O)c2ccccc2)c2c1C(=O)c1ccccc1C2=O,96.1%,89.5%,99.1%,107%,104%,80.2%,111%,97%,103%,109%
CCOC(=O)COc1ccc2c(c1)O/C(=C\c1ccc(O)cc1)C2=O,104%,97.7%,99.7%,104%,104%,115%,97%,108%,112%,115%
COc1c(C(C)=O)c(OCCCCOc2c(C(C)=O)c(OC)c3ccoc3c2OC)c(OC)c2occc12,68.8%,65.4%,85.2%,117%,80.1%,57.3%,-7.73% (active),64.7%,89%,77%
CCOC(=O)C(C(C)=O)c1nc2sc3cc(Cl)c(Cl)cc3n2c(=O)c1C#N (stereo not drawn),94.7%,95.3%,114%,109%,92.7%,76.8%,62.9%,108%,114%,108%
Cc1cnc(N)nc1OCCNC(=O)c1cccc(-c2ccc(S(=O)(=O)Nc3ccc4c(c3)N(C(=O)C3CC3)CCC4)cc2)c1,72.4%,72%,87.5%,79.8%,75.4%,41%,70.1%,79.7%,82.3%,99.1%
CS(=O)(=O)c1cccnn1,95.8%,97.4%,99.7%,103%,101%,75.5%,82%,104%,97.2%,131%
CC(C)(C)OC(=O)N1C=C/C(=C\Cn2cc(-c3ccccc3)nn2)CC1,65%,72%,80.9%,89.3%,84.7%,62.9%,74.6%,83.8%,79.6%,109%
O=C1NC(=O)c2cc([N+](=O)[O-])cc3cccc1c23,97.6%,106%,89%,121%,98.5%,80.2%,77.5%,89.7%,98.6%,105%
O=C1/C(=C/c2ccc(OCc3ccccc3)cc2)Oc2cc(OCCN3CCCCC3)ccc21,74.5%,89.6%,97.9%,95.7%,70.3%,70.9%,87.5%,80.1%,69%,105%
Oc1cc(Nc2ccnc3cc(Cl)ccc23)c2ncccc2c1,73.8%,91%,99.7%,74.4%,75.5%,39.3%,76.7%,84.2%,106%,96.4%
